Assay results: PMC5540273 (PLoS ONE, 2017)

How the values were obtained:
Conditions in all cases: concentration: 1 μM, replicates: in singlicate; n = 1
SNARK = system: T1, SNARK
T1 construct: gene NUAK2

SNRK = system: SNRK
SRC = system: SRC
SRMS = system: SRMS
SRPK1 = system: SRPK1
SRPK2 = system: SRPK2
SRPK3 = system: SRPK3
STK16 = system: STK16
STK33 = system: STK33
STK35 = system: STK35
STK36 = system: STK36
STK39 = system: STK39
SYK = system: SYK
SgK110 = system: SgK110
TAK1 = system: T2, TAK1
T2 construct: gene MAP3K7

TAOK1 = system: TAOK1
TAOK2 = system: TAOK2
TAOK3 = system: TAOK3
TBK1 = system: TBK1
TEC = system: TEC
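Note: KINOMEscan kinase panel screen.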

Structure (SMILES): Cn1cc(-c2ccc3c(c2)CCN3C(=O)Cc2cc(F)cc(C(F)(F)F)c2)c2c(N)ncnc21 [GSK2635225]
- %Inh (SNARK): 10%
- %Inh (SNRK): 0%
- %Inh (SRC): 29%
- %Inh (SRMS): 0%
- %Inh (SRPK1): 18%
- %Inh (SRPK2): 0%
- %Inh (SRPK3): 2%
- %Inh (STK16): 20%
- %Inh (STK33): 0%
- %Inh (STK35): 0%
- %Inh (STK36): 19%
- %Inh (STK39): 0%
- %Inh (SYK): 27%
- %Inh (SgK110): 0%
- %Inh (TAK1): 39%
- %Inh (TAOK1): 0%
- %Inh (TAOK2): 0%
- %Inh (TAOK3): 0%
- %Inh (TBK1): 21%
- %Inh (TEC): 0%

Structure (SMILES): O=C(Nc1n[nH]c2nc(-c3cccc(O)c3)ccc12)C1CC1 [SB-711805]
- %Inh (SNARK): 0%
- %Inh (SNRK): 7%
- %Inh (SRC): 0%
- %Inh (SRMS): 15%
- %Inh (SRPK1): 45%
- %Inh (SRPK2): 0%
- %Inh (SRPK3): 32%
- %Inh (STK16): 83%
- %Inh (STK33): 0%
- %Inh (STK35): 0%
- %Inh (STK36): 14%
- %Inh (STK39): 4%
- %Inh (SYK): 40%
- %Inh (SgK110): 0%
- %Inh (TAK1): 15%
- %Inh (TAOK1): 88%
- %Inh (TAOK2): 12%
- %Inh (TAOK3): 34%
- %Inh (TBK1): 23%
- %Inh (TEC): 0%

Structure (SMILES): O=C1NC(=O)C(c2ccccc2Cl)=C1Nc1cccc(Cl)c1 [SB-342409]
- %Inh (SNARK): 0%
- %Inh (SNRK): 11%
- %Inh (SRC): 0%
- %Inh (SRMS): 0%
- %Inh (SRPK1): 21%
- %Inh (SRPK2): 0%
- %Inh (SRPK3): 23%
- %Inh (STK16): 13%
- %Inh (STK33): 0%
- %Inh (STK35): 6%
- %Inh (STK36): 0%
- %Inh (STK39): 9%
- %Inh (SYK): 0%
- %Inh (SgK110): 0%
- %Inh (TAK1): 0%
- %Inh (TAOK1): 0%
- %Inh (TAOK2): 0%
- %Inh (TAOK3): 11%
- %Inh (TBK1): 7%
- %Inh (TEC): 13%

Structure (SMILES): Cc1ccc(O)cc1Nc1ccnc2cc(-c3ccc(CN4CCCCC4)o3)ccc12 [GW557777]
- %Inh (SNARK): 11%
- %Inh (SNRK): 0%
- %Inh (SRC): 100%
- %Inh (SRMS): 23%
- %Inh (SRPK1): 32%
- %Inh (SRPK2): 0%
- %Inh (SRPK3): 15%
- %Inh (STK16): 22%
- %Inh (STK33): 61%
- %Inh (STK35): 0%
- %Inh (STK36): 0%
- %Inh (STK39): 0%
- %Inh (SYK): 69%
- %Inh (SgK110): 0%
- %Inh (TAK1): 35%
- %Inh (TAOK1): 0%
- %Inh (TAOK2): 0%
- %Inh (TAOK3): 0%
- %Inh (TBK1): 0%
- %Inh (TEC): 21%

Structure (SMILES): Cl.N#CCc1ccc(Nc2nccc(Nc3ccc(Oc4ccccc4)cc3)n2)cc1 [GW639905]
- %Inh (SNARK): 96.6%
- %Inh (SNRK): 2%
- %Inh (SRC): 37%
- %Inh (SRMS): 82%
- %Inh (SRPK1): 18%
- %Inh (SRPK2): 0%
- %Inh (SRPK3): 0%
- %Inh (STK16): 79%
- %Inh (STK33): 0%
- %Inh (STK35): 65%
- %Inh (STK36): 0%
- %Inh (STK39): 10%
- %Inh (SYK): 5%
- %Inh (SgK110): 6%
- %Inh (TAK1): 0%
- %Inh (TAOK1): 0%
- %Inh (TAOK2): 7%
- %Inh (TAOK3): 0%
- %Inh (TBK1): 6%
- %Inh (TEC): 75%

Structure (SMILES): CC(C)c1nc(-c2ccc(F)c(NS(=O)(=O)c3c(F)cccc3F)c2)c(-c2ccnc(Nc3ccc(N4CCOCC4)nc3)n2)s1 [GSK1804250]
- %Inh (SNARK): 17%
- %Inh (SNRK): 0%
- %Inh (SRC): 100%
- %Inh (SRMS): 99.9%
- %Inh (SRPK1): 54%
- %Inh (SRPK2): 0%
- %Inh (SRPK3): 18%
- %Inh (STK16): 39%
- %Inh (STK33): 8%
- %Inh (STK35): 74%
- %Inh (STK36): 100%
- %Inh (STK39): 11%
- %Inh (SYK): 46%
- %Inh (SgK110): 0%
- %Inh (TAK1): 46%
- %Inh (TAOK1): 4%
- %Inh (TAOK2): 0%
- %Inh (TAOK3): 5%
- %Inh (TBK1): 6%
- %Inh (TEC): 45%

Structure (SMILES): CN(C)CCNS(=O)(=O)c1ccc(-c2ccnc3[nH]ccc23)cc1 [GSK977620]
- %Inh (SNARK): 73%
- %Inh (SNRK): 0%
- %Inh (SRC): 6%
- %Inh (SRMS): 0%
- %Inh (SRPK1): 45%
- %Inh (SRPK2): 0%
- %Inh (SRPK3): 0%
- %Inh (STK16): 62%
- %Inh (STK33): 66%
- %Inh (STK35): 15%
- %Inh (STK36): 0%
- %Inh (STK39): 5%
- %Inh (SYK): 31%
- %Inh (SgK110): 0%
- %Inh (TAK1): 1%
- %Inh (TAOK1): 3%
- %Inh (TAOK2): 0%
- %Inh (TAOK3): 0%
- %Inh (TBK1): 0%
- %Inh (TEC): 0%

Structure (SMILES): CC(C)NCC(Cc1ccccc1)NC(=O)c1cc(Br)c(-c2ccnc3[nH]ccc23)s1.Cl.Cl (centres unmarked) [GSK1383281]
- %Inh (SNARK): 89%
- %Inh (SNRK): 0%
- %Inh (SRC): 0%
- %Inh (SRMS): 0%
- %Inh (SRPK1): 43%
- %Inh (SRPK2): 0%
- %Inh (SRPK3): 0%
- %Inh (STK16): 46%
- %Inh (STK33): 96.6%
- %Inh (STK35): 0%
- %Inh (STK36): 0%
- %Inh (STK39): 0%
- %Inh (SYK): 0%
- %Inh (SgK110): 73%
- %Inh (TAK1): 0%
- %Inh (TAOK1): 41%
- %Inh (TAOK2): 0%
- %Inh (TAOK3): 0%
- %Inh (TBK1): 20%
- %Inh (TEC): 0%

Structure (SMILES): N#Cc1cnc2cc(-c3cnc(CNCCN4CCOCC4)s3)ccc2c1Nc1ccc(Oc2ccccc2)cc1 [GW664114]
- %Inh (SNARK): 0%
- %Inh (SNRK): 0%
- %Inh (SRC): 94.1%
- %Inh (SRMS): 95.9%
- %Inh (SRPK1): 30%
- %Inh (SRPK2): 0%
- %Inh (SRPK3): 0%
- %Inh (STK16): 12%
- %Inh (STK33): 2%
- %Inh (STK35): 97.7%
- %Inh (STK36): 7%
- %Inh (STK39): 0%
- %Inh (SYK): 82%
- %Inh (SgK110): 0%
- %Inh (TAK1): 12%
- %Inh (TAOK1): 0%
- %Inh (TAOK2): 0%
- %Inh (TAOK3): 0%
- %Inh (TBK1): 34%
- %Inh (TEC): 88%

Structure (SMILES): COc1ccc(C2=C(Nc3cccc(O)c3)C(=O)NC2=O)cc1 [SB-390766]
- %Inh (SNARK): 0%
- %Inh (SNRK): 0%
- %Inh (SRC): 0%
- %Inh (SRMS): 0%
- %Inh (SRPK1): 49%
- %Inh (SRPK2): 0%
- %Inh (SRPK3): 0%
- %Inh (STK16): 34%
- %Inh (STK33): 100%
- %Inh (STK35): 0%
- %Inh (STK36): 100%
- %Inh (STK39): 34%
- %Inh (SYK): 0%
- %Inh (SgK110): 100%
- %Inh (TAK1): 0%
- %Inh (TAOK1): 0%
- %Inh (TAOK2): 1%
- %Inh (TAOK3): 0%
- %Inh (TBK1): 0%
- %Inh (TEC): 14%
